This is an account of results in the supplement of paper PMC6555819.

What all share (experiment): PBM binding z-score (relative to random genomic background probes); higher = stronger binding; sequences stand for … in GC…GCGATTGACAGCGTAGAATGAAGG
The subject of assay [1] is FXR:RXRa (NR concentration 270 nM, RXRa partner concentration 90 nM). In outline: (§1)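 Each nuclear receptor dimer, without ligand, was incubated for 1 h on custom Agilent 4×180K protein-binding microarrays. Binding was detected with antibodies against each partner (one per run), and scanned fluorescence was regression-normalized. The binding z-scores are referenced to random human genomic background probes.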

In assay [2] the test system is LXRa homodimer (NR concentration 270 nM). In outline: as §1
Assay [3] has as its system LXRb homodimer (NR concentration 270 nM). A digest of the protocol: as §1
Assay [4] deals with PPARg:RXRa (NR concentration 180 nM, RXRa partner concentration 90 nM). A digest of the protocol:
as §1

For assay [5], the system named is PPARg:RXRa 270nM:90nM, anti-RXR (NR concentration 270 nM, RXRa partner concentration 90 nM). In outline:
as §1

Assay [6] has as its system PPARg:RXRa 30nM:10nM, anti-RXR (NR concentration 30 nM, RXRa partner concentration 10 nM). In outline:
as §1

For assay [7], the system named is PPARg:RXRa 90nM:30nM, anti-RXR (NR concentration 90 nM, RXRa partner concentration 30 nM). In outline:
as §1

Assay [8] has as its system PPARg:RXRa DBDmut IVT, anti-RXR (DBD mutation: RXRa K156A/R161A, NR concentration 270 nM, RXRa partner concentration 90 nM). A digest of the protocol: as §1
In assay [9] the test system is PPARg:RXRa IVT, anti-PPARg (NR concentration 270 nM, RXRa partner concentration 90 nM). A digest of the protocol: as §1
Assay [10] concerns PPARg DBDmut:RXRa IVT, anti-PPARg (DBD mutation: PPARg1 K132A/R137A, NR concentration 270 nM, RXRa partner concentration 90 nM). A digest of the protocol: as §1
Assay [11] relates to PPARg DBDmut IVT, anti-PPARg (DBD mutation: PPARg1 K132A/R137A, NR concentration 270 nM). In outline:
as §1

Assay [12] has as its system PPARg homodimer (NR concentration 180 nM). In outline: as §1
For assay [13], the system named is PXR:RXRa (NR concentration 270 nM, RXRa partner concentration 90 nM). A digest of the protocol:
as §1

Assay [14] deals with PXR homodimer (NR concentration 270 nM). In outline:
as §1

The test system of assay [15] is RARa:RXR (NR concentration 270 nM, RXRa partner concentration 90 nM). A digest of the protocol: as §1
The subject of assay [16] is RARa homodimer (NR concentration 270 nM). In outline: as §1
For assay [17], the system named is RARb:RXRa (NR concentration 270 nM, RXRa partner concentration 90 nM). In outline: as §1
The test system of assay [18] is RARb homodimer (NR concentration 270 nM). In outline: as §1
Assay [19] relates to PPARa:RXRa (NR concentration 270 nM, RXRa partner concentration 90 nM). A digest of the protocol: as §1

On to TCTTGTAGATCAACAGGAGGTTAATAAAGATCGA, for which the PBM binding z-score in assay [1] is 0.0439; in assay [2], -0.0218; in assay [3], -0.135; in assay [4], 0.6; in [5], 1.68; in [6], 2.71. In addition, the PBM binding z-score came to 2.08 in [7]; 1.38 in assay [8]; 0.851 in [9]; 0.688 in assay [10]; 0.752 in assay [11]; 0.0813 in assay [12]. The PBM binding z-score is 0.776 in assay [13]; -0.162 in assay [14]; 1.23 in assay [15]; 0.176 in [16]; 0.533 in assay [17]; 0.497 in assay [18].
Turning to GCTAGTTGGTCAGTAAAAGGTGACACACCGGTCG, the PBM binding z-score in [1] is 0.000592; in assay [2], -0.18; in [3] it was -0.568; in assay [4] it was 0.834; in [5], 1.59; in assay [6], -0.104. Besides, the PBM binding z-score in assay [7] was 1.02; in assay [8], 0.643; in assay [9] it was 1.63; in assay [10], -1.22; in assay [11] it was -1.06; in [12], 0.86. For the same sequence, the PBM binding z-score was 0.431 in assay [13]; -0.523 in assay [14]; 1.07 in assay [15]; 0.0812 in assay [16]; 1.83 in assay [17]; 2.45 in [18].
On to AGAATGAGGTTACCAAAGTTCAGGGAAACGCTTG, for which the PBM binding z-score was 3.73 in assay [1]; 7.31 in assay [2]; -0.0133 in assay [3]; 3.65 in assay [4]; 4.08 in [5]; 1.65 in [6]. The PBM binding z-score in assay [7] was 3.24; in assay [8], 3.96; in [9], 4.09; in [10] it was 0.616; in assay [11] it was 0.161; in assay [12] it was 1.31. Besides, the PBM binding z-score in assay [13] was 6.02; in assay [14] it was 3.03; in assay [15], 3.93; in assay [16], 0.38; in [17] it was 3.81; in assay [18], 3.93.
TCGCCTAGGTCATGGGCCAGTATACCACGCGAAC: the PBM binding z-score in [1] was 4.68; in [2], 0.142; in assay [3] it was -0.146; in assay [4], 3.52; in assay [5], 3.4; in assay [6], 1.9. For the same sequence, the PBM binding z-score in assay [7] is 2.9; in [8], 1.88; in assay [9], 2.65; in assay [10], 0.306; in assay [11], -0.587; in [12] it was 1.21. Also, the PBM binding z-score is 1.7 in assay [13]; -0.2 in assay [14]; 2.97 in assay [15]; -0.243 in assay [16]; 3.97 in [17]; 3.12 in [18].
With AATACAGGGTCATCGTAGGTCAGAGTACGCACAG, the PBM binding z-score in [1] was found to be 7.7; in [2], 5.76; in assay [3], 1.95; in [19] it was 6.23; in assay [4] it was 7.46; in assay [5], 6.38. Moreover, the PBM binding z-score was found to be 3.55 in assay [6]; 5.23 in [7]; 3.26 in [8]; 5.07 in assay [9]; 3.45 in [10]; 1.68 in assay [11]. In addition, the PBM binding z-score in assay [12] came out at 3.34; in assay [14], 1.57; in [15], 6.33; in assay [16], 1.7; in assay [17], 4.69; in assay [18], 4.58.
In the case of CGTCCAAGGTCATTGGAGGTCAGTGAAGACAGAT, the PBM binding z-score in assay [1] came out at 7.92; in assay [2], 6.77; in assay [3], 1.93; in [4], 5.48; in assay [5], 5.76; in assay [6], 2.48. In addition, the PBM binding z-score in assay [7] is 4.57; in assay [8], 3.6; in [9], 4.79; in [10] it was 0.319; in assay [11], -0.697; in assay [12] it was 5.59. The PBM binding z-score in [13] worked out at 7.17; in [14], 8.63; in assay [15], 6.25; in assay [16], 2.43; in assay [17], 5.56; in [18], 5.54.
For the sequence CCTAGCAGGCCAATCTAGGTCACTCAAGGCTTGA, the PBM binding z-score in [1] is 1.46; in assay [2], 0.192; in [3], -0.859; in [4], 2.1; in assay [5], 2.47; in assay [6], 0.115. For the same sequence, the PBM binding z-score in [7] is 1.49; in [8] it was 5.08; in assay [9], 5.19; in [10], -0.0838; in [11] it was -0.865; in assay [12], 0.707. In addition, the PBM binding z-score in [13] is 1.51; in assay [14], -0.261; in [15], 1.37; in [16], -0.161; in [17] it was 2.02; in [18], 2.68.
For ATATGTAGGTTATCGGGTCATACAGTTTGCGCAT, the PBM binding z-score in assay [1] was 3.18; in assay [2], 1.45; in [3], 1.35; in [4], 7.64; in assay [5] it was 6.2; in assay [6], 4.38. For the same sequence, the PBM binding z-score turned out to be 5.61 in assay [7]; 7.63 in [8]; 7.62 in assay [9]; 3.33 in assay [10]; 1.78 in [11]; 2.48 in assay [12]. Moreover, the PBM binding z-score worked out at 3.54 in assay [13]; 2.74 in assay [14]; 4 in [15]; 1.32 in assay [16]; 2.75 in assay [17]; 3.17 in assay [18].
